Measured values as given in PubChem BioAssay (Tox21).
Records with an inconclusive call do not appear. Where a call stands in place of a potency, no number is given. The source made the active and inactive calls. Unless noted, the call rests on the fitted dose curve; in most records, active means well fitted curve in the direction sought with a large enough effect in the repeat runs; inconclusive means weak or mixed curves; inactive means no such curve, though single readings can be large; an effect the other way counts as inactive or inconclusive.

Experiments:
[1] = qHTS assay to identify small molecule agonists of the peroxisome proliferator-activated receptor delta (PPARd) signaling pathway - cell viability counter screen (AID 743211); further: nearly all actives have a fitted effect of over 55% in size
In short: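 Luminescent ATP viability assay (CellTiter-Glo, 30 min RT) in UAS-bla HEK293H cells carrying the PPAR delta reporter construct, 3000 cells/well, after a 17 h compound treatment at 37 C.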

[2] = target: Peroxisome proliferator-activated receptor delta (Homo sapiens) (UniProt Q03181); assay: qHTS assay to identify small molecule agonists of the peroxisome proliferator-activated receptor delta (PPARd) signaling pathway (AID 743212; calls by dose curve)
In short: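 A PPARd-bla HEK293H line with beta-lactamase under an Upstream Activator Sequence is treated with compounds at 37 C. Substrate loading for 2 h at room temperature precedes the fluorescence measurement.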

[3] = qHTS assay to identify small molecule antagonists of the peroxisome proliferator-activated receptor delta (PPARd) signaling pathway - cell viability counter screen (AID 743213); further: nearly all actives have a fitted effect of over 50% in size
In short: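 HEK293H cells with the PPARd UAS-bla reporter, co-treated 17 h at 37 C with compounds and L165041 (300 nM final), were lysed with CellTiter-Glo. Luminescence indicated viable cell content.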

[4] = target: Peroxisome proliferator-activated receptor delta (Homo sapiens) (UniProt Q03181); assay: qHTS assay to identify small molecule antagonists of the peroxisome proliferator-activated receptor delta (PPARd) signaling pathway (AID 743215; active means well fitted inhibition curve with a large enough effect in the signal ratio in the repeat runs, not every such curve was filed as active; the % refers to the signal ratio;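 further: cells stimulated with agonist L165041 at 300 nM final during compound exposure; series mostly up to about 62 µM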)
In short: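 Antagonist-mode beta-lactamase reporter screen: HEK293H cells with UAS-bla under PPARd control, stimulated by 300 nM L165041 (final) alongside test compound for 17 h at 37 C, then FRET fluorescence after 2 h substrate incubation.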

[5] = target: Bile acid receptor (Homo sapiens) (UniProt Q96RI1); assay: qHTS assay to identify small molecule antagonists of the farnesoid-X-receptor (FXR) signaling pathway (AID 743217; active means well fitted inhibition curve with a large enough effect in the signal ratio in the repeat runs, not every such curve was filed as active; the % refers to the signal ratio)
In short: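 Beta-lactamase reporter under UAS control in HEK 293T cells; compound exposure 16 h at 37 °C in the presence of chenodeoxycholic acid (50 uM final); signal from B/G FRET substrate after 2 h at room temperature.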

[6] = target: Bile acid receptor (Homo sapiens) (UniProt Q96RI1); assay: qHTS assay to identify small molecule agonists of the farnesoid-X-receptor (FXR) signaling pathway (AID 743220; active means well fitted activation curve with a large enough effect in the signal ratio in the repeat runs, not every such curve was filed as active; the % refers to the signal ratio)
In short: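 Beta-lactamase reporter under UAS control in GeneBLAzer FXR HEK 293T cells (5000/well) measured with LiveBLAzer FRET substrate after 2 h at room temperature. Compound exposure lasted 16 h at 37C.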

[7] = target: Vitamin D3 receptor (Homo sapiens) (UniProt P11473); assay: qHTS assay to identify small molecule agonists of the vitamin D receptor (VDR) signaling pathway (AID 743222; calls by dose curve)
In short: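 Agonist activity measured in VDR-bla reporter cells. Exposure 16 h, 37C, 5% CO2; detection by B/G FRET substrate, 2 h RT.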

[8] = qHTS assay to identify small molecule agonists of the vitamin D receptor (VDR) signaling pathway - cell viability counter screen (AID 743224); further: series mostly up to about 63 µM; nearly all actives have a fitted effect of over 50% in size
In short: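 VDR-bla cell line, quantitative HTS format; 16 h compound incubation (37C, 5% CO2); ATP-based CellTiter-Glo luminescence measured in the reporter assay wells.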

[9] = qHTS assay to identify small molecule antagonists of the vitamin D receptor (VDR) signaling pathway - cell viability counter screen (AID 743225); further: nearly all actives have a fitted effect of over 50% in size
In short: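 Luminescent cell viability (CellTiter-Glo) in VDR-bla HEK 293T cells after 16 h compound exposure at 37C in the presence of 3 nM final 1-alpha,25-dihydroxy vitamin D3.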

[10] = qHTS assay to identify small molecule agonists of the NFkB signaling pathway (AID 1159509; active means well fitted curve in the direction sought with a large enough effect in the signal ratio in the repeat runs, not every such curve was filed as active; the % refers to the signal ratio; further: series mostly up to about 61 µM)
In short: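 NFkB-bla ME-180 cells carry a beta-lactamase reporter under an NF-kB response element. They were plated overnight, then exposed to compounds for 5 h at 37 C. Read-out is LiveBLAzer FRET after 1.5 hr at room temperature (405 nm excitation; 460/530 nm emission).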

[11] = qHTS assay to identify small molecule antagonists of the retinoid-related orphan receptor gamma (ROR-gamma) signaling pathway - cell viability counter screen (AID 1159520); further: nearly all actives have a fitted effect of over 50% in size; further: potency means the concentration at half of the fitted maximal effect
In short: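 Tet-on ROR gamma CHO cells (1,000/well) were plated 4 hr, given compounds in DMSO for 2 hr at 37 C, then induced with 1 uM final doxycycline for 16 hr. Viability was read as ATP by CellTiter-Glo luminescence after 30 min.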

[12] = target: Nuclear receptor ROR-gamma (Homo sapiens) (UniProt P51449); assay: qHTS assay to identify small molecule antagonists of the retinoid-related orphan receptor gamma (ROR-gamma) signaling pathway (AID 1159521; further: nearly all actives have a fitted effect of over 50% in size; further: potency means the concentration at half of the fitted maximal effect)
In short: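 CHO cells expressing RORγ under a TET-on promoter, luciferase under RORE control. Dox 1 uM final, 16 h; compounds added 2 h prior. Luminescence decrease measured.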

[13] = qHTS assay to identify small molecule agonists of the AP-1 signaling pathway - cell viability counter screen (AID 1159525; calls by dose curve; further: nearly all actives have a fitted effect of over 55% in size)
In short: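 ME-180 AP-1-bla, 2500 cells/well, Opti-MEM + 0.5% dialyzed FBS; overnight 37 °C; cpd 15-pt titration, 5 h 37 °C; CellTiter-Glo 30 min RT; luminescence read; normalised to TOAB and DMSO controls.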

[14] = qHTS assay to identify small molecule agonists of the AP-1 signaling pathway (AID 1159526; calls by dose curve)
[15] = qHTS assay to identify small molecule agonists of the farnesoid-X-receptor (FXR) signaling pathway - cell viability counter screen (AID 743218); further: nearly all actives have a fitted effect of over 45% in size
In short: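 In GeneBLAzer FXR-UAS-bla HEK 293T cells, compounds act for 16 h at 37 C. Cell viability is then scored in the reporter wells by CellTiter-Glo, 30 min at RT, luminescence.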

[16] = qHTS assay to identify small molecule antagonists of the farnesoid-X-receptor (FXR) signaling pathway - cell viability counter screen (AID 743221; active means well fitted cell-killing curve with a large enough effect in the repeat runs, not every such curve was filed as active; further: nearly all actives have a fitted effect of over 50% in size)
In short: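 In GeneBLAzer FXR-UAS-bla HEK 293T cells stimulated with 50 uM chenodeoxycholic acid (final), compounds acted for 16 h at 37 C. Viability was assessed afterwards by CellTiter-Glo luminescence.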

[17] = qHTS assay to identify small molecule agonists of the endoplasmic reticulum stress response signaling pathway (AID 1159516; active means well fitted activation curve with a large enough effect in the signal ratio in the repeat runs, not every such curve was filed as active; the % refers to the signal ratio)
In short: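 ER stress element reporter (bla) in HeLa. 1,500 cells/well, overnight attachment; 5 hr compound; 2 hr RT substrate; dual-emission fluorescence.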

[18] = target: Vitamin D3 receptor (Homo sapiens) (UniProt P11473); assay: qHTS assay to identify small molecule antagonists of the vitamin D receptor (VDR) signaling pathway (AID 743223; active means well fitted inhibition curve with a large enough effect in the signal ratio in the repeat runs, not every such curve was filed as active; the % refers to the signal ratio)
In short: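 Agonist 1alpha,25-dihydroxyvitamin D3 (3 nM in well) was added with each compound to VDR-bla cells preincubated 4 h. Cells stood 16 h at 37C, then FRET substrate 2 h at room temperature; fluorescence intensity recorded.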

[19] = qHTS assay to identify small molecule agonists of the endoplasmic reticulum stress response signaling pathway - cell viability counter screen (AID 1159517; calls by dose curve; further: nearly all actives have a fitted effect of over 50% in size; further: potency means the concentration at half of the fitted maximal effect)
In short: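 CellTiter-Glo was added to wells already read for beta-lactamase FRET, and luminescence was recorded 30 min later. Cells: ESRE-bla HeLa, 1,500 per well, compound exposure 5 hr at 37 C.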

[20] = qHTS assay to identify small molecule agonists of the NFkB signaling pathway - cell viability counter screen (AID 1159515; calls by dose curve; further: series mostly up to about 61 µM; nearly all actives have a fitted effect of over 55% in size)
In short: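 Viability in NFkB-bla ME-180 cells was measured by CellTiter-Glo luminescence, 30 min room temperature, in wells already treated 5 hr with compounds and read for reporter FRET.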

Sequence of Bile acid receptor (Homo sapiens) (Q96RI1 whole entry, looked up): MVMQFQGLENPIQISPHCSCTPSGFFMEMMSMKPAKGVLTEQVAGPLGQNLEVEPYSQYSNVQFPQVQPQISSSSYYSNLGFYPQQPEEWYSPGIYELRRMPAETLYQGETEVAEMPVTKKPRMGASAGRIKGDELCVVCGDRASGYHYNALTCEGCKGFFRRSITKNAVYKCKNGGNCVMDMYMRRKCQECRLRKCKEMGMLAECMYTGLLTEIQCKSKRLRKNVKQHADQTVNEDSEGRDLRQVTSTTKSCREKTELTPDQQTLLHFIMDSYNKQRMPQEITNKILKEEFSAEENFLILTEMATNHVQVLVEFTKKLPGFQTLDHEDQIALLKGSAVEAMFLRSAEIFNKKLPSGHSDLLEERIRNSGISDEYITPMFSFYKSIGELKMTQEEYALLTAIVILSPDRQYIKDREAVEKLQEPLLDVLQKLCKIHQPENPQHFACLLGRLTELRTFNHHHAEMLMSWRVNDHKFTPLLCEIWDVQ
Sequence of Peroxisome proliferator-activated receptor delta (Homo sapiens) (Q03181 whole entry, looked up): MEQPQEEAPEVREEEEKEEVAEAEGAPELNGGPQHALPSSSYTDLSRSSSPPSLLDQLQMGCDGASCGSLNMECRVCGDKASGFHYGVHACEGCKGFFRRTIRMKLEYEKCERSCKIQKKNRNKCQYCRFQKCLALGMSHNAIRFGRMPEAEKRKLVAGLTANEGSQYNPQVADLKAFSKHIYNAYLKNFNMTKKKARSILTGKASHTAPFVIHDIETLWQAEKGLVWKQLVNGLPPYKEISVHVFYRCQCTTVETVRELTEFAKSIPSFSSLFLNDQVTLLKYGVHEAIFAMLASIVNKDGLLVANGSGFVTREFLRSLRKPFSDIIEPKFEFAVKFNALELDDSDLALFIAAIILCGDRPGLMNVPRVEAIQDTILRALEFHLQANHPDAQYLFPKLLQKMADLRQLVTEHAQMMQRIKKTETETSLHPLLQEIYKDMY
Sequence of Vitamin D3 receptor (Homo sapiens) (P11473 whole entry, looked up): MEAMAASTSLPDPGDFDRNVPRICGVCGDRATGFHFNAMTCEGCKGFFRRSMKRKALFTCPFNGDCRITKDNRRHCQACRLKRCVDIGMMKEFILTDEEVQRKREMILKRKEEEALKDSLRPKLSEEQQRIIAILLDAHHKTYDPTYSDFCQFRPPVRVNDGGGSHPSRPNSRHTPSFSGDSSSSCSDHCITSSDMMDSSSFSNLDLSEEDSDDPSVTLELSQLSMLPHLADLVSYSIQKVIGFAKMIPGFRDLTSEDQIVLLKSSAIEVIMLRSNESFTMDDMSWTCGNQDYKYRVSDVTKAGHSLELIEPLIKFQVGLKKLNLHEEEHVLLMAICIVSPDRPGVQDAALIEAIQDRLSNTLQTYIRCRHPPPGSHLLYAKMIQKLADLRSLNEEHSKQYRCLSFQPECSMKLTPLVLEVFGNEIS

Row | SMILES | Potency [1] | outcome [2] | Potency [3] | Potency [4] | Potency [5] | outcome [6] | outcome [7] | Potency [8] | Potency [9] | outcome [10] | Potency [11] | Potency [12] | Potency [13] | outcome [14] | Potency [15] | Potency [16] | outcome [17] | outcome [18] | Potency [19] | Potency [20]
1 | O=C(Nc1ccccc1)Nc1cnns1 | inactive | inactive | inactive | inactive | inactive | inactive | inactive | inactive | inactive | inactive | inactive | inactive | inactive | inactive | – | – | – | – | – | –
2 | COP(=O)(OC)O/C(=C/Cl)c1cc(Cl)c(Cl)cc1Cl | – | inactive | inactive | – | inactive | inactive | – | – | – | inactive | inactive | – | inactive | – | inactive | inactive | inactive | – | – | –
3 | O=S(=O)(O)C(F)(F)C(F)(F)C(F)(F)C(F)(F)F | inactive | – | – | – | – | – | – | – | – | inactive | inactive | inactive | – | inactive | – | – | – | – | – | –
4 | CCOP(=O)(OCC)SCCSCC | inactive | – | inactive | – | – | – | – | inactive | inactive | inactive | inactive | inactive | inactive | inactive | inactive | inactive | – | inactive | inactive | –
5 | N#CCc1ccccc1 | – | inactive | inactive | inactive | – | – | inactive | inactive | inactive | inactive | inactive | inactive | inactive | inactive | inactive | inactive | – | – | inactive | –
6 | O=C(CBr)Nc1ccc(Cl)cc1C(=O)c1ccccc1F | – | inactive | inactive | – | – | – | inactive | inactive | inactive | inactive | inactive | inactive | inactive | – | inactive | inactive | – | – | 23.9 µM (active) | –
7 | NNC(=O)c1cccnc1 | inactive | inactive | inactive | inactive | inactive | inactive | inactive | inactive | inactive | inactive | inactive | inactive | inactive | inactive | – | inactive | – | – | inactive | –
8 | C=CC[C@]1(O)CC[C@H]2[C@@H]3CCC4=CC(=O)CCC4=C3C=C[C@@]21C | inactive | – | inactive | – | – | – | – | inactive | inactive | inactive | – | 2.98 µM (active) | inactive | inactive | inactive | – | – | – | inactive | –
9 | N#C/C(N)=C(/N)C#N | inactive | inactive | inactive | inactive | inactive | inactive | inactive | inactive | inactive | inactive | inactive | inactive | inactive | inactive | inactive | inactive | – | – | inactive | –
10 | O=[N+]([O-])C(Br)(CO)CO | inactive | inactive | inactive | inactive | inactive | inactive | – | – | – | inactive | 43.3 µM (active) | 48.6 µM (active) | inactive | – | inactive | inactive | inactive | – | – | –
11 | CCOC(=O)CBr | inactive | inactive | inactive | inactive | inactive | inactive | inactive | inactive | – | inactive | inactive | inactive | inactive | inactive | – | – | – | – | inactive | –
12 | O=NN1CCNCC1 | – | – | inactive | inactive | – | – | – | inactive | – | inactive | inactive | – | inactive | inactive | – | inactive | – | inactive | inactive | –
13 | NC(=O)C(Cl)(Cl)Cl | inactive | – | inactive | inactive | inactive | inactive | – | inactive | inactive | inactive | inactive | inactive | inactive | inactive | inactive | inactive | – | inactive | inactive | –
14 | C=C(C#N)CCC#N | inactive | – | – | – | – | – | inactive | inactive | inactive | inactive | inactive | inactive | inactive | inactive | inactive | – | – | – | inactive | –
15 | C=CC(=O)OC(C)(C)C | inactive | inactive | inactive | inactive | – | – | – | inactive | inactive | inactive | inactive | inactive | inactive | inactive | inactive | – | inactive | – | – | –
16 | CCn1cc[n+](C)c1 | inactive | – | inactive | – | – | – | – | inactive | inactive | – | inactive | – | inactive | inactive | inactive | inactive | inactive | – | inactive | inactive
17 | CC1(C)CCC(Cc2ccc(Cl)cc2)C1(O)Cn1cncn1 (stereo not drawn) | inactive | inactive | inactive | inactive | inactive | inactive | inactive | inactive | – | inactive | – | 54.5 µM (active) | – | – | inactive | – | – | – | inactive | –
18 | C=CC(=O)OCCCCO | inactive | – | inactive | inactive | inactive | inactive | – | inactive | inactive | inactive | inactive | – | inactive | – | inactive | inactive | inactive | – | inactive | –
19 | Cc1ccc2ccccc2c1 | inactive | inactive | inactive | inactive | inactive | inactive | – | inactive | inactive | inactive | inactive | inactive | inactive | inactive | inactive | inactive | – | – | inactive | –
20 | CC(C)(C)C(O)C(Oc1ccc(Cl)cc1)n1cncn1 (stereo not drawn) | – | – | – | – | – | – | – | – | inactive | inactive | inactive | – | inactive | – | – | inactive | – | – | – | –
21 | C=CC(=O)NCNC(=O)C=C | inactive | – | – | – | – | – | – | inactive | – | inactive | inactive | – | inactive | inactive | – | – | – | – | inactive | –
22 | c1cc2ccc3cccc4ccc(c1)c2c34 | – | – | – | – | – | – | – | – | – | inactive | inactive | inactive | – | inactive | – | – | – | – | – | –
